About 79,000 compounds went through this panel and 15% of them were active in at least one assay; those are over-represented in the sample as a whole. Cut-off read from the data, not from the text of the source: active = growth inhibition above about 70%; inactive = the rest.
How the values were obtained:
[1] = NCI Yeast Anticancer Drug Screen. Data for the rad50 strain (AID 155);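 note: 0% = growth of vehicle-only cultures of the same strain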; settings: S. cerevisiae rad50 strain growth inhibition; at 50.0 µM; hits give high values
Method in brief: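 Genetically altered yeast (DNA repair pathway); compound treatment; growth inhibition vs vehicle ctrl.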

[2] = NCI Yeast Anticancer Drug Screen. Data for the mec2-1 strain (AID 157); settings: S. cerevisiae mec2-1 strain, at 50.0 µM, hits give high values
Method in brief: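 Using mec2-1 yeast: add compound, measure growth, express inhibition versus vehicle-treated cultures.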

[3] = NCI Yeast Anticancer Drug Screen. Data for the sgs1 mgt1 strain (AID 161);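 note: 0% = growth of cultures given vehicle only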; settings: S. cerevisiae sgs1 mgt1 strain, at 50.0 µM, hits give high values
Method in brief: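 Compounds are added to genetically altered yeast, and growth is compared with cultures given vehicle alone to give percent inhibition.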

[4] = NCI Yeast Anticancer Drug Screen. Data for the cln2 rad14 strain (AID 165);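 note: 0% = growth equal to vehicle treated cultures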; settings: S. cerevisiae cln2 rad14 strain, at 50.0 µM, hits give high values
Method in brief: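 Yeast strain cln2 rad14, bearing defects in cell cycle control and DNA repair, serves as the test system; values reflect growth inhibition compared with vehicle.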

[5] = NCI Yeast Anticancer Drug Screen. Data for the bub3 strain (AID 167); settings: S. cerevisiae bub3 mutant strain, at 50.0 µM, hits give high values
Method in brief: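 Yeast carrying a defined mutation is treated with each compound, and growth is compared with that of vehicle-exposed cells to give inhibition.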

[6] = NCI Yeast Anticancer Drug Screen. Data for the mlh1 rad18 strain (AID 175); settings: S. cerevisiae mlh1 rad18 strain growth inhibition; at 50.0 µM; hits give high values
Method in brief: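 Steps: expose repair-defective yeast to compound; measure growth; express inhibition against vehicle-treated controls.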

Measured: growth inhibition

O=C1CSC(=S)N1Nc1ccccc1
inactive: [1] 2.45% | [2] -22.2% | [3] 22.2% | [4] 3.15% | [5] -15.8% | [6] -10.1%

CC(C)(C)C(=O)OCCN(CCOC(=O)C(C)(C)C)C(=O)COC(=O)C(C)(C)C
inactive: [1] 31.4% | [2] -0.95% | [3] 21.1% | [4] 20.7% | [5] -3.25% | [6] 20.4%

O=C(CCc1nnc2s/c(=C\c3ccccc3)c(=O)n12)Nc1cc(Cl)ccc1Cl
inactive: [1] -30.9% | [2] -1.6% | [3] -18.4% | [4] 16.4% | [5] 4.95% | [6] -1.45%

COc1ccc([N+](=O)[O-])c2ccc(=O)oc12
inactive: [1] -9.9% | [2] 5.2% | [3] -4.1% | [4] -0.35% | [5] 4.75% | [6] 9.9%

O=C1CCCCCN1
inactive: [1] 18.5% | [2] 1.55% | [3] -9.95% | [4] -11.3% | [5] -5.1% | [6] 18.1%

C=C(C)C(=O)OC1C[C@H](COC(C)=O)C2CC=C(CO)C2C2OC(=O)C(=C)[C@H]12 (stereo partly specified)
inactive: [1] 16.9% | [2] 15.1% | [3] 10.2% | [4] -1.25% | [5] -1.25% | [6] 25.1%

Cc1ccc(/C(O)=C/C(=O)C(=O)NN=C(c2ccccc2)c2ccccc2)cc1
inactive: [1] 5.9% | [2] -11.9% | [3] 26.8% | [4] 4.85% | [5] 20.3% | [6] -1.85%

Nc1ccccc1NC(=O)C(F)(F)F
inactive: [1] -2.45% | [2] -5.4% | [3] 3.3% | [4] -8.4% | [5] -8.75% | [6] 1.15%

COC(=O)C(C)Oc1ccccc1 (stereo unspecified)
inactive: [1] 2.35% | [2] -28.2% | [3] -9.4% | [4] -4.8% | [5] -10% | [6] -18.5%

CC(C)CCC[C@@H](C)[C@H]1CC[C@H]2[C@@H]3CC=C4C[C@@H](OC(=O)c5cccc6c(=O)c7ccccc7[nH]c56)CC[C@]4(C)[C@H]3CC[C@]12C
inactive: [1] 12.8% | [2] 16.1% | [3] 3.3% | [4] -4.95% | [5] -3.8% | [6] -28.9%

CCOC(=O)Cc1cc(Cl)c2ccc(Cl)cc2n1
inactive: [1] 32.1% | [2] -2% | [3] 23.2% | [4] 11.6% | [5] 36.4% | [6] 40.4%

Cc1nc2c(-c3ccccc3)[nH]c(C)c2c(=O)o1
inactive: [1] -17.2% | [2] -40.1% | [3] -31.9% | [4] -8.8% | [5] -18.5% | [6] -24.4%

Cc1cc2c(=O)c3ccccc3oc2c(C#N)c1C
inactive: [1] 19.6% | [2] 8.25% | [3] 9.2% | [4] -15.4% | [5] 18.3% | [6] 16.9%

Cn1cnc([N+](=O)[O-])c1Sc1ccccc1N
inactive: [1] -7.3% | [2] -4.15% | [3] 0.45% | [4] 18.6% | [5] -15.7% | [6] -2.5%

CCOC(=O)C(C(=O)OCC)C(NC(=O)Nc1cc(C(F)(F)F)ccc1OC)(C(F)(F)F)C(F)(F)F
inactive: [1] 23.1% | [2] 11.6% | [3] 11.4% | [4] 3.45% | [5] 21.6% | [6] 24.8%

BrCCCC1CCCCC1
inactive: [1] -23.6% | [2] -41.7% | [3] -13.2% | [4] 2.1% | [5] -14.6% | [6] -14.7%

COC(=O)CCCC1(CCCC(=O)OC)CCCCCCCCC(CCCC(=O)OC)(CCCC(=O)OC)C(=O)C1=O
inactive: [1] 21.8% | [2] 36.9% | [3] 37.2% | [4] 45.5% | [5] 35.8% | [6] 47.6%

COc1ccc(/C(Cl)=C(\CNc2ccccn2)c2ccccc2)cc1OC
inactive: [1] -14.4% | [2] -21.9% | [3] -39.9% | [4] -22.7% | [5] 2.3% | [6] -34.1%

Cc1cc2ccccc2n1S(=O)(=O)c1ccccc1
inactive: [1] 54% | [2] 45.4% | [3] 18.4% | [4] 35% | [5] 61% | [6] 66.3%

Cc1nc2cc(N)c(F)cc2[nH]1
inactive: [1] -14.6% | [2] -6.95% | [3] 21.4% | [4] 12.8% | [5] 16.4% | [6] -0.1%

COc1cc(C(=O)Nc2cccc(Cl)c2Cl)cc(OC)c1OC
inactive: [1] -7.45% | [2] -13.6% | [3] 12% | [4] 21.2% | [5] 18% | [6] 10.9%
